Source: PubChem BioAssay (NCATS)
Inconclusive results are not listed. Entries that show only a call come without a potency. The source made the active and inactive calls. Calls come from the whole dose curve; as a rule, active = well fitted curve in the direction sought with a large enough effect; inconclusive = small, poorly fitted or top-dose-only effect, or another doubt; inactive = no such curve, though single readings can be large; an effect the other way counts as inactive or inconclusive.

Legend:
[1] = molecular target: Aldehyde dehydrogenase, mitochondrial (Homo sapiens) (UniProt P05091); assay: qHTS for Inhibitors of the Aldehyde Dehydrogenase Family (ALDH2) Primary screen (AID 2061308); note: nearly all actives have a fitted effect of over 55% in size
[2] = molecular target: Retinaldehyde dehydrogenase 3 (Homo sapiens) (UniProt P47895); assay: qHTS for Inhibitors of the Aldehyde Dehydrogenase Family (ALDH1A3) Primary screen (AID 2061315)

SMILES | Potency [1] | Potency [2]
CC(C)(C)c1ccc(C(=O)NCC(=O)OC(C(=O)Nc2cc(C(F)(F)F)ccc2Cl)c2ccccc2)cc1 (configuration not stated) | inactive | inactive
Fc1ccc(-c2ccc(Nc3nc(-c4ccncc4)nc4ccccc34)cc2F)c(Cl)c1 | inactive | inactive
COc1ccc(C(=O)N(Cc2ccccc2)Cc2cccs2)c(O)c1 | inactive | inactive
Cn1nnnc1Sc1ncnc2scc(-c3ccc(C#N)cc3)c12 | inactive | inactive
Cc1cc(C)nc(NC(=S)N2CCN(c3cc(Cl)cc(C(F)(F)F)c3)CC2)c1 | inactive | inactive
Cc1ccc(C(=O)Oc2ccc(-c3nc4ccccc4[nH]3)cc2)cc1Br | inactive | inactive
COc1cccc(NC(=S)N2CCN(c3ccccc3C(F)(F)F)CC2)n1 | inactive | inactive
O=C(c1ccccc1)N(C(=O)c1ccccc1)c1ncnc2c1C(c1ccccc1)c1c(ccc3ccccc13)O2 (configuration not stated) | inactive | inactive
C=C(C)C(=O)OC1[C@@H]2C(=C)C(=O)O[C@@H]2C[C@@H](C)[C@@H]2C=CC(=O)[C@@]12C (some centres not stated) | inactive | inactive
CCCCCNc1oc(-c2cccc3ccccc23)nc1C#N | inactive | inactive
COc1ccc2c(c1)Oc1ncn(CCN3CCOCC3)c(=N)c1C2c1ccc(OC)c(OC)c1 (configuration not stated) | inactive | inactive
C[C@H]1CN(S(=O)(=O)c2c(F)cccc2F)CCN1S(=O)(=O)c1ccc2c(c1)OCCO2 | inactive | inactive
Cc1ccc(NS(=O)(=O)c2cc3c(cc2F)NC(=O)CC3)cc1C | inactive | inactive
CC(=O)Nc1sc2c(c1-c1cccc3ccccc13)CCNC2 | inactive | inactive
CCn1cnc2c(NCCc3cccnc3)nc(C#N)nc21 | inactive | inactive
C[C@H]1CN(S(=O)(=O)c2ccc3c(c2)OCCO3)CCN1S(=O)(=O)c1c(F)cccc1F | inactive | inactive
Cc1ccc(S(=O)(=O)Nc2ccccc2C(=O)Nc2nc(-c3ccccc3)cs2)cc1 | inactive | inactive
c1nc(NCC2CCCCC2)c2cc(-c3ccc4c(c3)OCO4)ccc2n1 | inactive | inactive
CCN(CC)CCn1c(-c2ccccc2)nc2c(N3CCOCC3)nc(C)nc21 | inactive | inactive
Cc1cc(CNc2ncnc3ccc(-c4ccc5c(c4)OCO5)cc23)c(C)o1 | inactive | inactive
Fc1ccccc1N1CCN(c2nc(-c3cccs3)nc3ccccc23)CC1 | inactive | inactive

SMILES | Potency [1] | Potency [2]
Cc1ccc(S(=O)(=O)Nc2cnccc2C(=O)Nc2ccccc2)cc1 | inactive | inactive
Cc1cc(N[S+](=O)([O-])c2ccc3c(c2)CCC(=O)N3C)ccc1F | inactive | inactive
O=S1(=O)N=C(Oc2cccc(-c3ccccc3)c2)c2ccccc21 | inactive | inactive
COc1cccc(CNc2ccc(S(=O)(=O)Nc3cccc(N4CCNCC4)c3)cc2)c1O | inactive | inactive
O=C(O)c1ccc2c(c1)C(=O)N([C@H](Cc1ccc([N+](=O)[O-])cc1)C(=O)O)C2=O | inactive | inactive
CCCn1c(C)nc2c(NCCN(CC)CC)nc(C)nc21 | inactive | inactive
O=C(Nc1ccc(S(=O)(=O)Nc2ncc(-c3ccccc3)s2)cc1)c1ccc2ccccc2c1 | inactive | inactive
C(#Cc1cccs1)c1cccnc1 | inactive | inactive
Cc1cc2c(s1)c1cnn(Cc3ccccc3F)c(=O)c1n2C(C)C | inactive | inactive
Cc1cc2c(s1)c1cnn(Cc3ccccc3F)c(=O)c1n2C | inactive | inactive
O=C1CCCC2=C1C(c1[nH]ncc1Cl)NC(=NCc1nccs1)N2 (configuration not stated) | inactive | inactive
C(=C\c1cccs1)/c1cccnc1 | inactive | inactive
C=C1[C@H]2CC[C@H](C(=O)O)[C@@]23CC[C@H](C3)C1(C)C | inactive | inactive
Cc1ccnc(NC(=S)N2CC[C@@H](Nc3cccc(C(F)(F)F)c3)C2)c1 | inactive | inactive
CCOC(=O)c1nn(-c2ccccc2)c(=O)c2c(N)scc12 | inactive | inactive
FC(F)(F)c1ccccc1-c1nccc(NCc2ccc(-c3cccnc3)cc2)n1 | inactive | inactive
O=C1CCCC2=C1C1(CCCOC1)N=C(Nc1nc3ccccc3o1)N2 (configuration not stated) | inactive | inactive
COc1ccc(-c2nc(Nc3ccc(F)c(F)c3)c3ccccc3n2)cc1 | inactive | inactive
O=C(CNC(=O)c1cccc2ccccc12)OC(C(=O)Nc1cc(C(F)(F)F)ccc1Cl)c1ccccc1 (configuration not stated) | inactive | inactive
O=S(=O)(NC1CCN(S(=O)(=O)c2ccc3c(c2)OCCO3)CC1)c1c(F)cccc1F | inactive | inactive
COc1cc(O)c(C(CC(=O)N2CCC(Cc3ccccc3)CC2)c2ccc(C)cc2)c(OC)c1 (configuration not stated) | inactive | inactive

SMILES | Potency [1] | Potency [2]
Cc1ccc(S(=O)(=O)Nc2cnccc2C(=O)Nc2nc(-c3ccc(F)cc3)cs2)cc1 | inactive | inactive
Cc1ccc(OCCn2c(CCNC(=O)C3CCNCC3)nc3ccccc32)cc1 | inactive | inactive
COc1cc(-c2nc(Nc3ccc(F)c(F)c3)c3ccccc3n2)cc(OC)n1 | inactive | inactive
CC(=O)N1CCc2cc(S(=O)(=O)Nc3ccc(C)c(C)c3)ccc21 | inactive | inactive
CC1OC2O[C@H]3[C@@H](OCC(O)[C@H]3O)OC(=O)C34CCC(C)(C)CC3C3=CCC5C6(C)CC(O)C(OC7OC(CO)C(O)C(O)C7O[C@@H]7OC[C@H](OC(=O)CC(C)(O)CC(=O)OC1C(OC1OCC(O)C(O)C1O)C2O)[C@@H](O)[C@H]7O)C(C)(CO)C6CCC5(C)C3(C)CC4 (some centres not stated) | inactive | inactive
O=C1CCc2cc(S(=O)(=O)Nc3ccc(-c4ccccc4)cc3)ccc2N1 | inactive | inactive
Cc1cc(C)n2ncc(C(=O)Nc3ccc(Br)cc3)c2n1 | inactive | inactive
FC1(F)Oc2ccc(-c3ccc4ncnc(NCc5cccs5)c4c3)cc2O1 | inactive | inactive
O=S(=O)(NC[C@@H]1CCC[C@H](CNS(=O)(=O)c2c(F)cccc2F)C1)c1ccc2c(c1)OCCO2 | inactive | inactive
O=C(/C=C/c1c(F)c(F)c(F)c(F)c1F)Nc1cccc([S+](=O)([O-])Nc2ccccc2F)c1 | inactive | inactive
O=c1c2ccccc2nc(-c2ccccc2O)n1Cc1ccccc1 | inactive | inactive
CN(c1ccc(NC(=O)Nc2ccccc2)cc1)S(=O)(=O)c1cnn(-c2ccc(F)cc2)c1 | inactive | inactive
CC(=O)Nc1ccc(C(=O)Nc2ccc(-c3nc4ccccc4[nH]3)cc2)cc1 | inactive | inactive
CCOC(=O)C1CCN(C(=O)C(C)(C)NC(=O)Nc2ccc([N+](=O)[O-])cc2)CC1 | inactive | inactive
O=C(O)c1ccc(O)c2ncc(N3CCCCC3CCc3ccccn3)cc12 (configuration not stated) | inactive | inactive
Cc1cccc(CNc2nc(-c3ccccc3C(F)(F)F)nc3ccccc23)c1 | inactive | inactive
COc1cccc(CNc2ccc(S(=O)(=O)Nc3nc4c(C)cccc4s3)cc2)c1O | inactive | inactive
O=C1CCc2cc(S(=O)(=O)Nc3cccc(Br)c3)ccc2N1 | inactive | inactive
Cc1noc(C)c1-c1ccc2ncnc(NCc3ccc(Br)cc3)c2c1 | inactive | inactive
Brc1ccccc1-c1nc(NCc2ccc(-c3cccnc3)cc2)c2ccccc2n1 | inactive | inactive
CN(Cc1ccco1)c1ncnc2ccc(-c3ccccc3Cl)cc12 | inactive | inactive

SMILES | Potency [1] | Potency [2]
COc1ccc(C2NC(=O)c3ccccc3N2)cc1COc1c(C)cc(NC(C)=O)cc1C (configuration not stated) | inactive | inactive
CC(=O)O[C@@H]1CC[C@@]2(C)C(CC[C@]3(C)C2[C@H](O)C=C2[C@H]4[C@@H](C)[C@H](C)CC[C@]4(C)CC[C@]23C)[C@@]1(C)C(=O)O (some centres not stated) | inactive | inactive
COc1cccc(C2c3c(ncn(-c4cccnc4)c3=N)Oc3ccc4ccccc4c32)c1 (configuration not stated) | inactive | inactive
CC(=O)Nc1ccc(S(=O)(=O)Nc2nccs2)cc1 | inactive | inactive
COc1ccc(NC(=O)c2cnn3c(C)cc(C)nc23)cc1Cl | inactive | inactive
CC[C@H]1OC(=O)[C@](C)(F)C(=O)[C@H](C)[C@@H](O[C@@H]2O[C@H](C)C[C@H](N(C)C)[C@H]2O)[C@](C)(OC)C[C@@H](C)C(=O)[C@@H](C)[C@H]2N(CCCCn3cc(-c4cccc(N)c4)nn3)C(=O)O[C@]12C | inactive | inactive
COc1ccc(C2Nc3ccccc3C(=O)N2Cc2ccc(C)o2)cc1COc1c(C)cccc1C (configuration not stated) | inactive | inactive
Cc1ccc(-c2cc(C(=O)Nc3ccccc3Cl)c3ccccc3n2)cc1C | inactive | inactive
CN(C)c1ccc(C2N=C(Nc3nc4ccccc4o3)NC3=C2C(=O)CCC3)cc1 (configuration not stated) | inactive | inactive
O=C(Cc1ccccc1)Nc1sc2c(c1C(=O)Nc1ccc(Cl)cc1)CCOC2 | inactive | inactive
COc1ccc(N2Cc3cccc(C(=O)O)c3C2=O)cc1OC | inactive | inactive
C=C1C(=O)O[C@H]2[C@H]1CC/C(C)=C/CC[C@@]1(C)O[C@@H]21 | inactive | inactive
C=CC(=O)Nc1cc(Nc2ncc(Cl)c(-c3c[nH]c4ccccc34)n2)c(OC)cc1N(C)CCN(C)C | inactive | inactive
Fc1cnc(-c2ccccc2C(F)F)nc1NCc1ccc(-c2cccnc2)cc1 | inactive | inactive
O=S(=O)(NCC1CN(S(=O)(=O)c2c(F)cccc2F)C1)c1ccc2c(c1)OCCO2 | inactive | inactive
CCCCN(C)C(=O)Cn1nc(-c2ccc(F)cc2)ccc1=O | inactive | inactive
O=C(Nc1nc(-c2ccccc2)cs1)c1ccncc1NS(=O)(=O)c1ccc(F)cc1 | inactive | inactive
COc1ccc(C2c3c(nc(C)[nH]c3=O)Oc3ccc4ccccc4c32)cc1OC (configuration not stated) | inactive | inactive
